In PubChem BioAssay (Tox21):
Results filed as inconclusive are left out. Active and inactive are the calls of the source. Calls come from the whole dose curve; as a rule, active = well fitted curve in the direction sought with a large enough effect in the repeat runs; inconclusive = weak or mixed curves; inactive = no such curve, though single readings can be large; an effect the other way counts as inactive or inconclusive.

Legend:
[1] = A CellTox Green Cytotoxicity Assay to monitor cytotoxicity in HepG2 cells - 0 hour (AID 1224882); note: nearly all actives have a fitted effect of over 35% in size
In short: (§1)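 Real-time cytotoxicity: fluorescence of a cell-impermeant cyanine dye binding DNA of dead HepG2 cells, measured repeatedly (0–40 h) during compound exposure at 37 C. Cells seeded 600/well with reagent, dosed after 5 h.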

[2] = A CellTox Green Cytotoxicity Assay to monitor cytotoxicity in HepG2 cells - 32 hour (AID 1224883); note: nearly all actives have a fitted effect of over 50% in size
In short: as §1

[3] = A CellTox Green Cytotoxicity Assay to monitor cytotoxicity in HEK293 cells - 8 hour (AID 1224884); note: nearly all actives have a fitted effect of over 35% in size
In short: (§2)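 Fluorescence from a DNA-binding dye excluded by viable cells was measured repeatedly in the same HEK293 wells (600 cells/well) during continuous compound exposure at 37 C. Each assay gives one read point: 0, 8, 16, 24, 32 or 40 h.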

[4] = qHTS RealTime-Glo MT Cell Viability Assay in HepG2 cells - 16 hour (AID 1224885); note: nearly all actives have a fitted effect of over 50% in size
In short: (§3)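 Tox21 10K library screened in qHTS format on HepG2 cells carrying RealTime-Glo reagents. Compounds were added after a 5 h preincubation, and the luminescent signal from continuous culture was measured repeatedly during 40 h treatment.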

[5] = qHTS RealTime-Glo MT Cell Viability Assay in HEK293 cells - 24 hour (AID 1224886); note: nearly all actives have a fitted effect of over 50% in size; note: potency is the fitted concentration of half-maximal effect; for activity change, negative = cytotoxicity: top concentration of the series differs between compounds
In short: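 Luminescence generated by NanoLuc from substrate produced by living HEK293 cells served as the viability signal. Each value reflects the reading at its stated time point during continuous 40 h compound exposure at 37 C.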

[6] = qHTS RealTime-Glo MT Cell Viability Assay in HEK293 cells - 8 hour (AID 1224887); note: nearly all actives have a fitted effect of over 50% in size; note: potency is the fitted concentration of half-maximal effect; for activity change, negative = cytotoxicity: top concentration of the series differs between compounds
In short: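 Luminescence, which tracks viable cell number through reduction of the prosubstrate to a NanoLuc substrate, was read over continuous 37 C culture. Cells (600/well) were premixed with reagent and rested 5 h before 23 nL of compound in DMSO was pinned.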

[7] = A CellTox Green Cytotoxicity Assay to monitor cytotoxicity in HEK293 cells - 16 hour (AID 1224888); note: nearly all actives have a fitted effect of over 35% in size
In short: as §2

[8] = qHTS RealTime-Glo MT Cell Viability Assay in HepG2 cells - 0 hour (AID 1224889); note: nearly all actives have a fitted effect of over 50% in size
In short: as §3

[9] = A CellTox Green Cytotoxicity Assay to monitor cytotoxicity in HepG2 cells - 8 hour (AID 1224890); note: nearly all actives have a fitted effect of over 45% in size
In short: as §1

[10] = qHTS assay to identify small molecule antagonists of the estrogen receptor alpha (ER-alpha) signaling pathway using the BG1 cell line in the presence of 0.1 nM 17-beta-estradiol - cell viability counter screen (AID 1259241); note: nearly all actives have a fitted effect of over 40% in size
In short: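 CellTiter-Fluor read (30 min, 37C) on ER-alpha/ERE-luc VM7Luc4E2 cells; 22 hr compound treatment; agonist 0.1 nM E2 final; same-well multiplex.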
% is set by controls: 0 for no effect and ±100 for the full control effect.

C=C1C(=C/C=C2\CCC[C@]3(C)[C@@H]([C@H](C)/C=C/[C@@H](O)C4CC4)CC[C@@H]23)C[C@@H](O)C[C@@H]1O
inactive: Potency [1] | Potency [2] | Potency [3] | Potency [4] | Potency [7] | Potency [8] | Potency [9] | Potency [10]
active: Potency [5] 19 µM | Potency [6] 19 µM

CN(C)CCN(Cc1ccccc1)c1ccccn1
inactive: Potency [1] | Potency [2] | Potency [3] | Potency [4] | Potency [5] | Potency [6] | Potency [7] | Potency [8] | Potency [9]

CCCCCCCCO[C@@H]1O[C@H](CO)[C@@H](O)[C@H](O)[C@H]1O
inactive: Potency [1] | Potency [2] | Potency [3] | Potency [4] | Potency [5] | Potency [6] | Potency [7] | Potency [8] | Potency [9] | Potency [10]

C/C=C/C(=O)CC
inactive: cytotoxicity [1] 0.505% [at 15.8 µM] | cytotoxicity increase [2] 2.71% [at 15.8 µM] | cytotoxicity increase [3] 1.29% [at 15.8 µM] | activity change, negative = cytotoxic [4] 0.412% [at 15.8 µM] | activity change, negative = cytotoxicity [5] 0.822% [at 15.8 µM] | activity change, negative = cytotoxicity [6] 0.36% [at 15.8 µM] | activity change [7] 0.377% [at 15.8 µM, hits give high values] | activity change, negative = cytotoxicity [8] 4.66% [at 15.8 µM] | cytotoxicity increase [9] 6.47% [at 15.8 µM] | activity change, negative = cytotoxicity [10] 0.659% [at 19 µM]

CCOC(=O)C(O)c1ccccc1 (stereo unspecified)
inactive: Potency [1] | Potency [2] | Potency [3] | Potency [4] | Potency [5] | Potency [6] | Potency [7] | Potency [8] | Potency [9] | Potency [10]

C[Si](C)(CCCN)O[Si](C)(C)CCCN
inactive: Potency [1] | Potency [2] | Potency [3] | Potency [4] | Potency [5] | Potency [6] | Potency [7] | Potency [8] | Potency [9] | Potency [10]

CCCn1cnc2c1c(=O)n(CCCCC(C)=O)c(=O)n2C
inactive: Potency [1] | Potency [2] | Potency [3] | Potency [4] | Potency [5] | Potency [6] | Potency [7] | Potency [8] | Potency [9]

Cc1ncc(CO)c(C=O)c1O
inactive: Potency [1] | Potency [2] | Potency [3] | Potency [4] | Potency [5] | Potency [6] | Potency [7] | Potency [8] | Potency [9]

O=P(O)(OCc1ccccc1)OCc1ccccc1
inactive: Potency [1] | Potency [2] | Potency [3] | Potency [4] | Potency [5] | Potency [6] | Potency [7] | Potency [8] | Potency [9]

O=C1OC(=O)C2C3C=CC(C3)C12 (stereo unspecified)
inactive: Potency [1] | Potency [2] | Potency [3] | Potency [4] | Potency [5] | Potency [6] | Potency [7] | Potency [8] | Potency [9] | Potency [10]

CCC(CC)Nc1ccc(C)c(C)c1
inactive: Potency [1] | Potency [2] | Potency [3] | Potency [4] | Potency [5] | Potency [6] | Potency [7] | Potency [8] | Potency [9] | Potency [10]

C[C@H]1C[C@H]2[C@@H]3CCC4=CC(=O)C=C[C@]4(C)[C@@]3(Cl)[C@@H](O)C[C@]2(C)[C@@]1(O)C(=O)CO
inactive: Potency [1] | Potency [2] | Potency [3] | Potency [4] | Potency [5] | Potency [6] | Potency [7] | Potency [8] | Potency [9] | Potency [10]

OCCNCc1ccccc1
inactive: Potency [1] | Potency [2] | Potency [3] | Potency [4] | Potency [5] | Potency [6] | Potency [7] | Potency [8] | Potency [9]

c1ccc(-c2ccccn2)nc1
inactive: Potency [1] | Potency [2] | Potency [3] | Potency [4] | Potency [5] | Potency [6] | Potency [7] | Potency [8] | Potency [9] | Potency [10]

COC(C)OC
inactive: Potency [1] | Potency [2] | Potency [3] | Potency [4] | Potency [5] | Potency [6] | Potency [7] | Potency [8] | Potency [9]

CC(=O)NO
inactive: Potency [1] | Potency [2] | Potency [3] | Potency [4] | Potency [5] | Potency [6] | Potency [7] | Potency [8] | Potency [9]

CC(COCCO)OCCO (stereo unspecified)
inactive: Potency [1] | Potency [2] | Potency [3] | Potency [4] | Potency [5] | Potency [6] | Potency [7] | Potency [8]

C[N+](C)(C)CCOC(=O)CCC(=O)OCC[N+](C)(C)C
inactive: Potency [1] | Potency [2] | Potency [3] | Potency [4] | Potency [5] | Potency [6] | Potency [7] | Potency [8] | Potency [9]

CC(=O)c1cccc([N+](=O)[O-])c1
inactive: Potency [1] | Potency [2] | Potency [3] | Potency [4] | Potency [5] | Potency [6] | Potency [7] | Potency [8] | Potency [9]

CCCCCC[C@@H](O)C/C=C\CCCCCCCC(=O)OC
inactive: Potency [1] | Potency [2] | Potency [3] | Potency [4] | Potency [5] | Potency [6] | Potency [7] | Potency [8] | Potency [9]

NS(=O)(=O)c1ccc(N2CCCCS2(=O)=O)cc1
inactive: Potency [1] | Potency [2] | Potency [3] | Potency [4] | Potency [5] | Potency [6] | Potency [7] | Potency [8] | Potency [9] | Potency [10]

CCC(C)(C)CC
inactive: Potency [1] | Potency [2] | Potency [3] | Potency [4] | Potency [5] | Potency [6] | Potency [7] | Potency [8]

CC(C)(C)OCC1CO1 (stereo unspecified)
inactive: Potency [1] | Potency [2] | Potency [3] | Potency [4] | Potency [5] | Potency [6] | Potency [7] | Potency [8] | Potency [9] | Potency [10]
